Records with an inconclusive call do not appear. Calls of active or inactive are those of the source. Calls come from the whole dose curve; as a rule, active = well fitted inhibition curve with a large enough effect in the signal ratio in the repeat runs (not every such curve was filed as active); inconclusive = weak or mixed curves, or effect the other way; inactive = no such curve, though single readings can be large or run the other way; the % refers to the signal ratio.
% is set by controls: 0 for no effect and ±100 for the full control effect.

Sequence of Estrogen receptor beta (Homo sapiens) (Q92731 whole entry, looked up): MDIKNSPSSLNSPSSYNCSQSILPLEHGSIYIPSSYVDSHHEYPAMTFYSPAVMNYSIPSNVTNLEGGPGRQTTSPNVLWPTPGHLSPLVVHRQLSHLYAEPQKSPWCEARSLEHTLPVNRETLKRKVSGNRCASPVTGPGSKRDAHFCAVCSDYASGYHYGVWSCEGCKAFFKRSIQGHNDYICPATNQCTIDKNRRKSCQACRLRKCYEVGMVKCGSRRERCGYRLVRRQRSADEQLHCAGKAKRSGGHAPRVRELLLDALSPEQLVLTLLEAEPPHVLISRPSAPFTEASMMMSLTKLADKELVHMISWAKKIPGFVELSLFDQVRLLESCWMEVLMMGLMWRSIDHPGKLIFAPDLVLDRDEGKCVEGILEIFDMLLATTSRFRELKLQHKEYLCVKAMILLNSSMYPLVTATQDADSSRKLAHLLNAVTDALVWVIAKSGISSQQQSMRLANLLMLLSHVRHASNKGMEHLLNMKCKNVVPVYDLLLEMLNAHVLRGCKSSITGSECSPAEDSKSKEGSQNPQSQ

This assay addresses Estrogen receptor beta (Homo sapiens) (UniProt Q92731). The assay is described as follows: qHTS assay to identify small molecule antagonists of the estrogen receptor beta (ER-beta) signaling pathway (AID 1259378). Particulars: ER-beta-UAS-bla HEK293T, beta-lactamase FRET ratio, 16 h; series mostly up to 92.4 µM; activity, negative = inhibition: at the top concentration. An excerpt:
National Center for Advancing Translational Sciences [NCATS]
NIH Chemical Genomics Center [NCGC]
U.S. Environmental Protection Agency [EPA]
National Institutes of Environmental Health Sciences [NIEHS]
National Toxicology Program [NTP]
U.S. Food and Drug Administration [FDA]
Estrogen receptor (ER), a nuclear hormone receptor, plays an important role in development, metabolic homeostasis and reproduction. Two subtypes of ER, ER-alpha and ER-beta, have similar expression patterns with some uniqueness in both types. Endocrine disrupting chemicals (EDCs) and their interactions with steroid hormone receptors like ER causes disruption of normal endocrine function. To identify the compounds that inhibit ER signaling, an ER-beta-UAS-bla GripTite cell line (Life Technologies, Madison, WI, USA) containing a beta-lactamase reporter gene under the control of an UAS response element was used to screen Tox21 10K compound library.
Tox21 Assay Protocol Summary:
ER-beta-UAS-bla HEK293T cells were dispensed at 2,000 cells/4 uL of assay medium containing 2% charcoal stripped FBS per well into black wall/clear-bottom 1536-well plates using a Multidrop Combi (ThermoFisher Scientific, Waltham, MA) dispenser. After the assay plates were incubated at a 37C and 5% CO2 for 6 hr, 23 nL of compounds dissolved in DMSO, positive controls or DMSO only was transferred to the assay plate by a Pintool station (Kalypsys, San Diego, CA), followed by addition of 1 uL (1nM as final concentration) of 17-beta-estradiol (E2) in assay medium using a BioRAPTR FRD (Flying Reagent Dispenser, Aurora Discovery, San Diego, CA). The plates were incubated at 37C and 5% CO2 for 16 hr. Then 1 uL of LiveBLAzerTM B/G FRET substrate was added using a Flying Reagent Dispenser, the plates were incubated at room temperature for 2 hours, and fluorescence intensity was measured by an Envision plate reader (PerkinElmer, Shelton, CT).
(In qHTS, concentration-response curves come from the screen itself.)
Turning to `CC(C)(C)C(=O)CCl`, the “activity, negative = inhibition” value was 14.3% (inactive).

On to `OC[C@@H](O)[C@H]1O[C@@H]2O[C@H](C(Cl)(Cl)Cl)O[C@@H]2[C@H]1O`, for which the outcome was inactive. As for `O=[N+]([O-])c1cc([As](=O)(O)O)ccc1O`, the outcome was inactive. Regarding `CSc1nnc(C(C)(C)C)c(=O)n1N`, the outcome was inactive.

As for `Nc1ccc(N)cc1`, the “activity, negative = inhibition” value was 1.7% [at 42.5 µM] (inactive). With `CN(C)C(=O)C(c1ccccc1)c1ccccc1`, the result was inactive.

On to `Nc1ccc([As](=O)(O)O)cc1`, for which the result was inactive. As for `O=S(=O)(O)OOS(=O)(=O)O`, the outcome was inactive. For the molecule `OCc1ccco1`, the outcome was inactive. With `CCCCC(CC)C(=O)Cl` (stereo not given), the result was inactive. Same read-out and setting: with `Cc1cccc(C)c1N` the entry was “inactive”; with `N#Cc1ccccn1`, “inactive”. Same read-out and setting: with `COC(C)(C)CCCC(C)C/C=C/C(C)=C/C(=O)OC(C)C` (stereo not given) the entry was “inactive”; with `Nc1ncc([N+](=O)[O-])s1`, “inactive”.

Regarding `COP(=S)(OC)Oc1ccc(SC)c(C)c1`, the outcome was inactive.

In the case of `CNC(=O)O/N=C(\SC)C(=O)N(C)C`, the outcome was inactive. Consider `CC(=O)/C=C/c1ccccc1`, for which the result was inactive. `O=C(O)c1cc(Oc2ccc(C(F)(F)F)cc2Cl)ccc1[N+](=O)[O-]`: the “activity, negative = inhibition” value was -12.2% [at 42.5 µM] (inactive). Take `ClCCOCCCl`: the outcome was inactive.

With `Cc1cccc(N)c1C`, the result was inactive. Still for that read-out and setting: the same measure for `CN1C(=O)CCS(=O)(=O)C1c1ccc(Cl)cc1` (stereo not given): “inactive”; for `CN(C)CCC#N`: “inactive”. Regarding `C=C(C)C(=O)OCC(CC)CCCC` (stereo not given), the “activity, negative = inhibition” value was 5.03% (inactive). For the molecule `COC(=O)Nc1cccc(OC(=O)Nc2cccc(C)c2)c1`, the outcome was inactive. Same read-out and setting: with `CN(C)NC(=O)CCC(=O)O` the entry was “inactive”. On to `CC(=O)C1CCOC1=O` (stereo not given), for which the “activity, negative = inhibition” value was 14.5% (inactive). As for `C=CC(=O)OCC(CC)CCCC` (stereo not given), the result was inactive. `Nc1cc(Cl)cc(Cl)c1`: the result was inactive. Still for that read-out and setting: with `Nc1cccc(Cl)c1` the entry was “inactive”.

Consider `NNc1ccccc1`, for which the “activity, negative = inhibition” value is -11.8% [at 42.5 µM] (inactive). `O=[N+]([O-])c1ccc(Cl)cc1`: the result was inactive. Same read-out and setting: with `CNC(=O)O/N=C/C(C)(C)S(C)=O` (stereo not given) the entry was “inactive”.

On to `CCOC(=O)CC(SP(=O)(OC)OC)C(=O)OCC` (stereo not given), for which the result was inactive. Still for that read-out and setting: the same measure for `COc1nc(NC(C)C)nc(NC(C)C)n1`: “inactive”; for `N#Cc1cccc(C#N)c1`: “inactive”; for `CN(C)C(=O)Nc1cccc(C(F)(F)F)c1`: “inactive”. On to `Nc1nc(N)nc(NC2CC2)n1`, for which the outcome was inactive. The same measure, in the same setting: with `O=C(O)COc1ccccc1` the entry was “inactive”. Take `CCOc1ccc(N)cc1`: the “activity, negative = inhibition” value is -11.8% (inactive).

Turning to `c1ccc2c(c1)CCCC2`, the result was inactive.

(Values after PubChem BioAssay (Tox21).)
